# PubChem BioAssay AID729 (The Scripps Research Institute Molecular Screening Center, 2007)
# Among all 97,000 compounds or so, about 450 (0.46%) were called active. No stated cut-off is given here; in the data, active means activation above about 16%; inactive means the rest. The full list was thinned out, with actives kept by preference.
# Biological target: Sphingosine 1-phosphate receptor 2 (Homo sapiens) (UniProt O95136)
# Experiment: S1P2 receptor agonists, primary screen, cell-based (AID 729);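 further: 0% = vehicle low control and 100% = maximal reference agonist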
# Conditions: S1P2-expressing cell line, agonist reporter read-out; at 4.5 µM; active compounds read high
# Sequence of Sphingosine 1-phosphate receptor 2 (Homo sapiens) (O95136 whole entry, looked up): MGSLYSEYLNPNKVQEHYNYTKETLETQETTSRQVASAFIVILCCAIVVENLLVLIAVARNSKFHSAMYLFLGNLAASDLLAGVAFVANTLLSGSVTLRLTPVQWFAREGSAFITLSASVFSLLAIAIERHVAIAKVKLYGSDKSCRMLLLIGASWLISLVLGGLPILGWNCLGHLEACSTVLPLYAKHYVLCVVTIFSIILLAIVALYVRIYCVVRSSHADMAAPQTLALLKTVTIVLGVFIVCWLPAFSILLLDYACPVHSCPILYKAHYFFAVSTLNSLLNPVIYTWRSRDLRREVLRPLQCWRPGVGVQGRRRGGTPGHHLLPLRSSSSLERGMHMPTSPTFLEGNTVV
row,Compound,activation
1,O=C(O)COc1ccc(-c2nccc(-c3cccs3)n2)cc1,-4.12% (inactive)
2,O=S(=O)(NCC1OCCc2ccccc21)c1ccccc1 (stereo not drawn),0.09% (inactive)
3,CN(C)CCCn1c(N)c(C#N)c2nc(C#N)c(C#N)nc21,12.8% (inactive)
4,Cc1ccc(-c2nc(C)sc2CC(=O)O)cc1,-2.07% (inactive)
5,CCC(C)n1c(-c2cc(OC)c(OC)c(OC)c2)nc2nc3ccccc3nc21 (stereo not drawn),16.8% (active)
6,O=C(Nc1ccccc1Cl)N1CCN(c2ccc3nncn3n2)CC1,-1.47% (inactive)
7,CN(c1cccc(NC(=O)Nc2ccc(Cl)cc2)c1)S(C)(=O)=O,-3.59% (inactive)
8,Cc1ccc(-n2c(=O)c(C#N)cc3c(=O)n4ccccc4nc32)cc1C,5.21% (inactive)
9,COCCOC(=O)C1=C(C)Nc2nc(C)nn2C1c1ccccc1 (stereo not drawn),0.76% (inactive)
10,Cc1c(Nc2nc3ccccc3nc2NS(=O)(=O)c2cccs2)c(=O)n(-c2ccccc2)n1C,-4.46% (inactive)
11,O=C1CSC(c2cccc(F)c2)N1c1ccc(O)cc1 (stereo not drawn),-7.24% (inactive)
12,Cc1nn(C)cc1C(=O)NNC(=S)Nc1ccc(Cl)cc1,-6.95% (inactive)
13,C=CCO/N=C(\C)c1c(O)c(C)c(-c2ccccc2)n(-c2ccccc2)c1=O,-3% (inactive)
14,O=C(NC1CCCCC1)c1cc([N+](=O)[O-])ccc1N1CCOCC1,-3.96% (inactive)
15,O=C(Nc1ccccc1)c1ccc2nsnc2c1,-2.63% (inactive)
16,Oc1ccccc1CNc1ncc(Br)cc1Br,-9.29% (inactive)
17,CC12CN3CC(C)(CN(C1)C3c1ccc(Cl)cc1Cl)C2=O (stereo not drawn),-3.81% (inactive)
18,Cc1nc2ccccc2cc1O,-0.52% (inactive)
19,N#Cc1ccc(-c2ccc(Cl)cc2)nc1Oc1ccc(F)cc1,-3.88% (inactive)
20,CC(C)n1c(-c2cccs2)nc2ccccc21,-0.76% (inactive)
21,CN(C)c1ccc(/C=C2\NC(=S)N(Cc3ccccc3)C2=O)cc1,-4.43% (inactive)
22,Cc1ccc(S(=O)(=O)Nc2nc(C)cc(-n3nc(C)cc3C)n2)cc1,-3.06% (inactive)
23,CN1C(=O)C(CC(N)=O)N(NC(=O)c2ccc(Cl)cc2)C1=S (stereo not drawn),-7.47% (inactive)
24,COc1ccc(C(=O)/C=C/Nc2ccccn2)cc1,1.74% (inactive)
25,Cc1ccc(C2C(C#N)C(C#N)N3CCCN23)cc1 (stereo not drawn),-4.89% (inactive)

row,Compound,activation
1,Cc1nc(C)c(C(=O)N(c2ccc(C)c(C)c2)C(C(=O)NCc2ccco2)c2ccccc2)s1 (stereo not drawn),-5.57% (inactive)
2,CCn1cc(C(=O)NCC2COc3ccccc3O2)c2cc(OC)c(OC)cc2c1=O (stereo not drawn),19.9% (active)
3,O=[N+]([O-])c1ccc(Oc2ccc(F)cc2Br)c2ccncc12,-12.3% (inactive)
4,CCc1ccc(NC(=O)CN2C(=O)CSC2=O)cc1,-3.93% (inactive)
5,O=c1oc2c(Cl)cc(Cl)cc2cc1-c1nnc(Nc2ccccc2F)s1,-0.35% (inactive)
6,Cc1cc(C(=O)OCC(=O)Nc2ccc(F)c(F)c2)c(C)o1,-1.12% (inactive)
7,COc1cccc(-c2cc(C(=O)N/N=C/c3ccc(OC)c(COC(C)=O)c3)c3ccccc3n2)c1,-4% (inactive)
8,CSCCC(NC(=O)COc1ccccc1)C(=O)OCC(=O)c1cc2ccccc2o1 (stereo not drawn),0.32% (inactive)
9,COc1ccccc1/C=C/C1=NC(=C\N(C)C)/C(=O)O1,3.03% (inactive)
10,C=C(C)Cn1c(N2CCCC2)nc2c1c(=O)[nH]c(=O)n2C,19.6% (active)
11,CSc1nc2ccccc2cc1/C=C(\C#N)c1ccc(Cl)cc1Cl,19.8% (active)
12,Cc1ccc(-n2cc3ccc([N+](=O)[O-])cc3n2)cc1,-0.28% (inactive)
13,O=C(O)c1cc2ccccc2c(=O)s1,-6.32% (inactive)
14,O=C(Nc1ccc(Br)c2cccnc12)c1ccc(Cn2cc([N+](=O)[O-])cn2)o1,-1.75% (inactive)
15,Cc1noc(C)c1CSCC(=O)Nc1nc2ccc(Oc3ccccc3)cc2s1,-9.84% (inactive)
16,O=C(c1cc2c(s1)CCC2)N1CCN(c2ccccc2)CC1,-4.17% (inactive)
17,COc1ccc(-c2nnc(SCc3cccnc3)o2)cc1,-3.86% (inactive)
18,CCc1ccc2c(c1)C1(NN=C(c3ccccc3)S1)C(=O)N2 (stereo not drawn),-1.92% (inactive)
19,Cc1c(CCO)c(=O)[nH]n1C(=O)c1c(F)cccc1F,-3.16% (inactive)
20,O=C(COc1ccc2c(C(F)(F)F)cc(=O)oc2c1)Nc1ccc2c(c1)OCCO2,-0.82% (inactive)
21,CCCCSc1[nH]c(=O)c(C(=O)OCC)cc1C#N,-3.23% (inactive)
22,COc1ccc(NC(=O)C(NC(C)=O)C(=O)NCc2ccccc2Cl)cc1 (stereo not drawn),-7.51% (inactive)
23,N#Cc1c(C(F)(F)F)cc(-c2ccccc2)nc1SCC(=O)N1CCOCC1,-6.15% (inactive)
24,O=C1CCCC(O)=C1C=NCCc1ccccc1,84.1% (active)
25,COc1ccc(Cc2nnc(SCC(=O)c3cccc([N+](=O)[O-])c3)n2C)cc1,-3.41% (inactive)

row,Compound,activation
1,O=C(CN1CCSCC1)N/N=C/c1ccc(F)cc1F,-0.59% (inactive)
2,CCOc1ccccc1C1C(C(=O)OC)=CN(C)C=C1C(=O)OC,25.5% (active)
3,Cc1ccc2oc(=O)c3cnn(CC(=O)N(Cc4ccco4)C4CCCCC4)c3c2c1,-2.42% (inactive)
4,Cc1nc(Cl)c2oc3ccccc3c2n1,1.01% (inactive)
5,Cc1nn(Cc2ccc(C(=O)N3N=C(C(F)F)CC3(O)C(F)F)cc2)c(C)c1[N+](=O)[O-] (stereo not drawn),-4.76% (inactive)
6,CC(C)C(NS(=O)(=O)c1cccs1)C(=O)Nc1nc(C(C)(C)C)cs1 (stereo not drawn),-5.87% (inactive)
7,CCCCCOC(=O)C1=C(C)Nc2nnnn2C1c1ccc(OC)c(OC)c1OC (stereo not drawn),-4.69% (inactive)
8,COC(=O)C1=C(C)N(C)C(C)=C(C(=O)OC)C1c1cccc(Br)c1,-1.98% (inactive)
9,OCCNc1nc2ccccc2n1-c1ncnc2sc3c(c12)CCC3,17.8% (active)
10,O=C(NCCc1ccccc1)c1ccc(NC2=NC3CS(=O)(=O)CC3S2)cc1 (stereo not drawn),0.04% (inactive)
11,O=C1/C(=C/c2cccs2)CCc2ccccc21,-5.98% (inactive)
12,O=C(/C=C/c1ccc(Cl)cc1Cl)NCc1ccco1,-1.23% (inactive)
13,CCOc1c(Cl)cc(/C=N/O)cc1OC,-3.93% (inactive)
14,CCOC(=O)C(C)Sc1nc2ccccc2c(=O)n1CC1CCCCC1 (stereo not drawn),1.92% (inactive)
15,Cc1cc(C)c(S(=O)(=O)NCC2CCC(C(=O)NCc3ccc4c(c3)OCO4)CC2)c(C)c1 (stereo not drawn),-5.15% (inactive)
16,CCC(C)NC(=O)c1c(N)n(/N=C/c2cccs2)c2nc3ccccc3nc12 (stereo not drawn),11.4% (inactive)
17,COc1ccc2c(c1OC)C(=O)N(c1ncn[nH]1)C2,16.5% (active)
18,CNc1nc(SC)nc(N(C#N)CC(=O)OC)n1,-6.48% (inactive)
19,CN(C)c1ccnc2sc3c(=O)n(-c4ccc(Cl)cc4)cnc3c12,-3.21% (inactive)
20,CCOc1c2ccc(C(=O)NCc3ccc4c(c3)OCO4)cc2nn1C,-2.43% (inactive)
21,CC(C)c1nc(N2CCOCC2)c(C#N)c2c1COC(C)(C)C2,-3.4% (inactive)
22,CC1(C)CC(=O)C(C=NCCC2=CCCCC2)=C(O)C1,-6.14% (inactive)
23,Cc1sc2nc(SCC(N)=O)n(C)c(=O)c2c1C,-6.32% (inactive)
24,Nc1c(-c2ccc(F)cc2)cnn1C1CCS(=O)(=O)C1 (stereo not drawn),-4.76% (inactive)
25,C=CCn1c(N)c(C(=O)OCC(C)C)c2nc3ccccc3nc21,-4.83% (inactive)

row,Compound,activation
1,Cc1nnc(SCCCn2c(N3CCCCC3)nc3c2c(=O)[nH]c(=O)n3C)s1,-7% (inactive)
2,Cc1nc(NC(=O)c2cccc(Cl)c2)sc1-c1csc(Nc2cccc(Cl)c2)n1,-10.8% (inactive)
3,CCn1c(=N)c(S(=O)(=O)c2ccc(F)cc2)cc2c(=O)n3ccccc3nc21,34.3% (active)
4,CSc1nc(-c2ccco2)nn1C(=O)CCc1ccccc1,-4.35% (inactive)
5,CCOC(=O)c1cc(C#N)c(N2CCCCC2)nc1-c1ccccc1,-3.1% (inactive)
6,COc1ccc2c(c1OC)C(=O)c1ccccc1C2=O,-4.98% (inactive)
7,CCc1nc(Nc2ccc3nccnc3c2)c2oc3ccccc3c2n1,46.5% (active)
8,O=C(Cn1cnc2ccccc2c1=O)NCC1COc2ccccc2O1 (stereo not drawn),-3.16% (inactive)
9,O=C1CCCc2c1nc(-c1cccc(Cl)c1)n2O,-8.02% (inactive)
10,CSc1ccccc1-c1nnc(-c2ccc(Cl)cc2)o1,-1.63% (inactive)
11,Cc1ccc(C(=O)N2CCCC2)c(F)c1F,-3.27% (inactive)
12,CNC(=O)c1csc(-c2ccccc2)n1,-5.56% (inactive)
13,Cc1c(NC(=O)c2cc(-c3ccc(Cl)s3)nc3ccccc23)c(=O)n(-c2ccccc2)n1C,-14.2% (inactive)
14,CCOC(=O)c1sc(NC(=O)C(CC)Sc2nccn2C)nc1C (stereo not drawn),-5.49% (inactive)
15,Cc1ccc(CNC(=O)C2CCCN2C(=O)NCc2ccccc2)cc1 (stereo not drawn),-8.36% (inactive)
16,CCc1nc(C)ccc1OCC(=O)N(CC)CC,-0.52% (inactive)
17,COc1ccc(N2CCN(C(=O)CCc3nc(-c4ccc(C)cc4)no3)CC2)cc1,-1.72% (inactive)
18,CCOc1ccccc1NC(=O)c1cccnc1,-2.14% (inactive)
19,Cc1ccccc1CSCCNC(=O)c1ccc(Cl)c(S(=O)(=O)N2CCOCC2)c1,-6.39% (inactive)
20,Cc1cccc(C)c1NC1=NC(=S)N(c2ccc(N(C)C)cc2)C1(C)C,-9.2% (inactive)
21,CC1Cc2ccccc2N1CC(=O)Nc1ccc2c(c1)OC(F)(F)O2 (stereo not drawn),2.93% (inactive)
22,CCN(CC)CCCNC(=O)CCc1ccccc1,-2.5% (inactive)
23,CC(C)C(=O)Nc1nnc(Sc2ccc(N(C)C)cc2)s1,-5.86% (inactive)
